Results on 25 compounds are retold here after PubChem BioAssay (NCATS).

Records with an inconclusive call do not appear. Some structures have more than one record in an assay (separate samples or runs), and their calls can disagree. Calls of active or inactive are those of the source. Unless noted, calls follow the shape of the full dose curve.

Experiment [1] is described as follows: Cytotoxicity counterscreen for inhibitors of SARS-CoV-2 cell entry (AID 1645845). Also: nearly all actives have a fitted effect of over 50% in size. In short, it runs like this:
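ATP-content luminescence (ATPLite 1step, 15 min RT) read after 48 h compound exposure of Expi293F cells stably expressing human ACE2; normalized to cells-only wells and media-only wells.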
In general terms: Counterscreens check selectivity or assay interference.

A short description of experiment [2]: Primary qHTS to identify inhibitors of SARS-CoV-2 cell entry (AID 1645846). Also: nearly all actives have a fitted effect of over 45% in size. Also: potency is read from the fitted curve at half-maximal effect. In a few lines:
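Inhibition of spike-mediated entry was scored in human ACE2-transfected Expi293F cells. Particles were MLV-pseudotyped with Wuhan-Hu-1 S carrying a 19-aa C-terminal deletion; signal was luciferase after two days, scaled between spike PP and fusion-protein-free PP.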
In general terms: qHTS replaces the single test concentration by a dilution series.

The nature of experiment [3]: Primary qHTS for inhibitors of nuclear receptor binding SET domain protein 2 (NSD2) in an isogenic RCH-ACV NSD2 p.E1099K mutant (9B) (AID 1645876; active = well fitted curve in the direction sought with a large enough effect; an effect the other way counts as inactive or inconclusive; also: nearly all actives have a fitted effect of over 70% in size; also: potency is read from the fitted curve at half-maximal effect).
Experiment [4] in a line: Primary qHTS for inhibitors of nuclear receptor binding SET domain protein 2 (NSD2) in an RCH-ACV wild type WT cells (2C) (AID 1645877; active = well fitted curve in the direction sought with a large enough effect; an effect the other way counts as inactive or inconclusive; also: nearly all actives have a fitted effect of over 70% in size; also: potency is read from the fitted curve at half-maximal effect).
The target of the next experiment is Papain (Carica papaya) (UniProt P00784). In words: Primary qHTS assay for inhibitors of the protease papain (AID 1645873; active = well fitted curve in the direction sought with a large enough effect; an effect the other way counts as inactive or inconclusive;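 also: papain turnover of Z-FR-AMC read as the AMC fluorescence gain over 10 min; % is scaled to controls: 0 for no effect and ±100 for the full control effect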).
Chain of Papain (Carica papaya) (P00784 whole entry, looked up): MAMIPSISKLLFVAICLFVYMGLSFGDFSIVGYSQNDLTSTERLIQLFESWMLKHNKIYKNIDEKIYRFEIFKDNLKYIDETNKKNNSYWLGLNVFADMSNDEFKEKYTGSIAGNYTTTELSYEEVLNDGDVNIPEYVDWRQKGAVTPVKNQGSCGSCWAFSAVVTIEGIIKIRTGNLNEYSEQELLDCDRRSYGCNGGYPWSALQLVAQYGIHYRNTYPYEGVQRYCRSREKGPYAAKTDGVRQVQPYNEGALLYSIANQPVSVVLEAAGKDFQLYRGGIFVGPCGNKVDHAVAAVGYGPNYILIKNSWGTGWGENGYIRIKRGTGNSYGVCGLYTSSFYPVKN
The mark [5] stands for this setting: activity change, negative = inhibition: at 57.1 µM (top of the series) unless noted.

For `CN(C)CC/C=C1/c2ccccc2COc2ccc(CC(=O)O)cc21`, the Potency result in experiment [1] was “inactive”. Also, in experiment [2] (setting [5]), the Potency result was “inactive” and the activity change, negative = inhibition is -14.5%.

Turning to `CCOP(=O)(OCC)C(C)NC(=O)N(CCCl)N=O` (configuration not stated), the Potency result in experiment [1], in experiment [2] (setting [5]), in experiment [3] and in experiment [4] was “inactive” each time. Further, in experiment [2] (setting [5]), the activity change, negative = inhibition was -18.4%.

Take `NCCS`: the Potency entry in experiment [1] and in experiment [2] (setting [5]) was “inactive” in each case.

Take `CC(=O)N[C@@H](Cc1ccc(O)cc1)C(=O)O`: the Potency result in experiment [1] and in experiment [2] (setting [5]) was “inactive” each time.

With `CN[C@@H]1Cc2cccc3[nH]c(=O)n(c23)C1`, the Potency result in experiment [1], in experiment [3] and in experiment [4] was “inactive” throughout. In experiment [2] (setting [5]), the activity change, negative = inhibition is 4.06%.

Take `CCN(CC)C(=O)c1ccc(C2=CC3(CCNCC3)Oc3cccc(O)c32)cc1`: in experiment [1], the Potency entry is “inactive”. Moreover, in experiment [2] (setting [5]), the activity change, negative = inhibition is -22.9%.

With `C[C@](O)(COc1ccc(C#N)cc1)C(=O)Nc1ccc(C#N)c(C(F)(F)F)c1`, the Potency entry in experiment [1] is “inactive”. The activity change, negative = inhibition in experiment [2] (setting [5]) was -12.9%. For the same compound, the Potency in experiment [3] and in experiment [4] was 20.9 µM (active) each time.

`C#CC1(O)CCC2C3CCC4=CC(=O)CCC4(C)C3CCC21C` (configuration not stated): the Potency entry in experiment [1], in experiment [3] and in experiment [4] was “inactive” in each case. Moreover, the activity change, negative = inhibition in experiment [2] (setting [5]) was -0.771%.

With `O=C(O)COc1ccccc1`, the Potency result in experiment [1], in experiment [2] (setting [5]), in experiment [3] and in experiment [4] was “inactive” in each case.

In the case of `O=C1C=CC[C@@H]2[C@H]3CCCN4CCC[C@@H](CN12)[C@@H]34`, the Potency result in experiment [1], in experiment [2] (setting [5]), in experiment [3] and in experiment [4] was “inactive” in each case.

Turning to `O=[N+]([O-])/N=C1\NCCN1Cc1ccc(Cl)nc1`, the Potency result in experiment [1], in experiment [3] and in experiment [4] was “inactive” in each case. Further, in experiment [2] (setting [5]), the activity change, negative = inhibition is -0.0091%.

Turning to `CSCC[C@@H](NC(=O)[C@@H](Cc1ccccc1)NC(=O)CNC(=O)CNC(=O)[C@@H](N)Cc1ccc(O)cc1)C(=O)O`, the Potency entry in experiment [1], in experiment [3] and in experiment [4] was “inactive” throughout. For the same compound, in experiment [2] (setting [5]), the activity change, negative = inhibition is -0.623%.

With `NC(=O)c1ccc(I)c([N+](=O)[O-])c1`, in experiment [1], the Potency entry was “inactive”. Moreover, the activity change, negative = inhibition in experiment [2] (setting [5]) was -6.13%.

With `O=C(N[C@H]1CN2CCC1CC2)c1ccc(Cl)cc1`, the Potency result (in experiment [1]; with Papain (Carica papaya); in experiment [3]; in experiment [4]) was “inactive” throughout. The activity change, negative = inhibition in experiment [2] (setting [5]) was determined as 4.38%.

With `C[C@@H]1CN(c2c(F)c(N)c3c(=O)c(C(=O)O)cn(C4CC4)c3c2F)C[C@H](C)N1`, in experiment [1], the Potency entry was “inactive”. Also, the activity change, negative = inhibition in experiment [2] (SARS-CoV-2 pseudovirus cell entry assay, luminescence, at 27.1 µM (top of the series)) is -12.9%; in experiment [2] (SARS-CoV-2 pseudovirus cell entry assay, luminescence, at 57.1 µM (top of the series)) it was -5.48%.

With `O=C(Oc1ccc([N+](=O)[O-])cc1)N1CCC(C(O)(c2ccc3c(c2)OCO3)c2ccc3c(c2)OCO3)CC1`, the Potency entry in experiment [1], in experiment [3] and in experiment [4] was “inactive” each time. Besides, the activity change, negative = inhibition in experiment [2] (setting [5]) was -17.3%.

As to `CCOc1cc(NC(C)=O)ccc1C(=O)OC`, the Potency result in experiment [1] and in experiment [2] (setting [5]) was “inactive” throughout.

For `Cn1cc(-c2ccc3nnc(Sc4ccc5ncccc5c4)n3n2)cn1`, the Potency result in experiment [1] and in experiment [2] (setting [5]) was “inactive” in each case.

As to `CCCC[N+]1(C)[C@H]2CC(OC(=O)[C@H](CO)c3ccccc3)C[C@H]1[C@H]1O[C@H]12` (some centres not stated), the Potency result in experiment [1], in experiment [3] and in experiment [4] was “inactive” throughout. In addition, in experiment [2] (setting [5]), the activity change, negative = inhibition is -13.1%.

For the compound `CCN1CCN(CC(=O)Nc2ccc(-c3cccc4c(=O)cc(N5CCOCC5)oc34)c3sc4ccccc4c23)CC1`, in experiment [2] (setting [5]), the Potency is 5.62 µM (active).

Regarding `O=C(N[C@@H](COc1ccc2[nH]c(=O)[nH]c2c1)c1ccccc1)c1cccn(Cc2ccc(F)c(F)c2)c1=O`, the Potency entry in experiment [1] is “inactive”. Moreover, the Potency is 1.63 µM (active) in experiment [3] and 4.17 µM (active) in experiment [4].

In the case of `CCN(CC)CCOc1ccc(Nc2ncc3cc(-c4c(Cl)cccc4Cl)c(=O)n(C)c3n2)cc1`, the Potency in experiment [2] (setting [5]) is 3.16 µM (active).

On to `Cc1nn(Cc2ccccc2Cl)c(C)c1CN(C)CC(O)COc1ccc(Cl)cc1` (configuration not stated), for which the Potency in experiment [2] (setting [5]) is 31.6 µM (active).

`CC(C)(C)c1cc(C=C(C#N)C#N)cc(Br)c1O`: the Potency entry in experiment [1], in experiment [2] (setting [5]) and in experiment [3] was “inactive” in each case. Further, in experiment [4], the Potency is 16.4 µM (active) and inactive.

On to `CN1CCN(c2ccc([N+](=O)[O-])c3no[n+]([O-])c23)CC1`, for which, in experiment [1], the Potency entry was “inactive”. In experiment [2] (setting [5]), the activity change, negative = inhibition was -23.8%. Besides, the Potency in experiment [4] is 20.9 µM (active).
